Our source for the outcome and AC50 values is PubChem BioAssay (EPA / NIEHS).

The nature of assay [1]: ATG_GLI_CIS: Attagene CIS-FACTORIAL HepG2 Assay for human Zinc Finger Protein GLI1 (AID 2282945). To be noted: HepG2, Attagene cis-factorial reporter mRNA, GLI element; actives raise or lower the signal. The method in brief:
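Transiently transfected HepG2 cells report endogenous transcription factor activity via cis-element-driven reporter units. After 24 h compound exposure, reporter mRNA was measured by RT-PCR with capillary electrophoresis; bidirectional fitting against DMSO baseline.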

The target of assay [2] is Bile acid receptor (Homo sapiens) (UniProt Q96RI1). The experiment in a line: ATG_IR1_CIS: Attagene CIS-FACTORIAL HepG2 Assay for human Nuclear Receptor Subfamily 1 Group H Member 4 (NR1H4), IR1 submotif (AID 2282946). To be noted: IR1 reporter transcription, actives raise or lower the signal. The procedure, abridged: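 Fluorescence of capillary-separated, HpaI-digested RT-PCR reporter products gave IR1-element mRNA induction in HepG2 cells 24 h after dosing. Endogenous transcription factors drove the cis-regulated reporters; activity was fitted bidirectionally against DMSO.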
Sequence of Bile acid receptor (Homo sapiens) (Q96RI1 whole entry, looked up): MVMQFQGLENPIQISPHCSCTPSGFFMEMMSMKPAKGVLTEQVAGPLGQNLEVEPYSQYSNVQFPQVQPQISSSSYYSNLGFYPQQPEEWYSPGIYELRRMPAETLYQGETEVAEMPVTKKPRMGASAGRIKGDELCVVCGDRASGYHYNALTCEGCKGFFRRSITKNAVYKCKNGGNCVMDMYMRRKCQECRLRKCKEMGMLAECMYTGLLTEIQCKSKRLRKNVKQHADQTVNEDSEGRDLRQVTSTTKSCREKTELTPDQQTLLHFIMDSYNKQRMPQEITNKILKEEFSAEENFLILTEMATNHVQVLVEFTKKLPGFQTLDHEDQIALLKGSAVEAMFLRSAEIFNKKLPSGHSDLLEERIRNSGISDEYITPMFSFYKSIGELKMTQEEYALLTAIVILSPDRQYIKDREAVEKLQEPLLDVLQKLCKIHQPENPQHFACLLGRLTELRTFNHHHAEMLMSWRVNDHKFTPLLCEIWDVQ

The nature of assay [3]: ATG_ISRE_CIS: Attagene CIS-FACTORIAL HepG2 Assay for human Interferon Regulatory Factor 1 (IRF1) binding to an Interferon-Stimulated Response Element (ISRE) (AID 2282948). To be noted: HepG2 ISRE cis-reporter (Attagene), mRNA transcription readout; actives raise or lower the signal. The method in brief: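 Read-out: fluorescent RT-PCR products resolved by capillary electrophoresis, reporting endogenous transcription factor activity via ISRE-driven reporter mRNA in transfected HepG2 cells dosed for 24 h; gain or loss fitted relative to DMSO.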

Assay [4] is described as follows: ATG_M_32_CIS: Attagene CIS-FACTORIAL HepG2 Assay for M32 Transcription Factor (Internal Marker) (AID 2282949).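 Further: background control marker of the multiplexed CIS panel rather than a real target.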 To be noted: HepG2 Attagene cis-factorial M32 reporter, mRNA; actives raise or lower the signal. The method in brief: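 HepG2 transfectants (cis-regulated reporter transcription units) dosed 24 h. Reporter mRNA by RT-PCR plus CE, analysed as gain or loss relative to DMSO.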

The target of assay [5] is Hypoxia-inducible factor 1-alpha (Homo sapiens) (UniProt Q16665). Put plainly: ATG_HIF1a_CIS: Attagene CIS-FACTORIAL HepG2 Assay for human Hypoxia Inducible Factor 1 (HIF1A) (AID 2282951). To be noted: HepG2 Attagene cis-factorial HIF1a reporter transcription; actives raise or lower the signal. The method in brief:
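Activity is fitted in both directions relative to DMSO. Reporter transcripts are read by RT-PCR, fluorescent primer extension and capillary electrophoresis after 24 h chemical treatment. The cells are HepG2 carrying transiently transfected cis-element-driven reporter units responding to endogenous factors.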

Assay [6] concerns the target Hepatocyte nuclear factor 6 (Homo sapiens) (UniProt Q9UBC0). Put plainly: ATG_HNF6_CIS: Attagene CIS-FACTORIAL HepG2 Assay for human Hepatocyte Nuclear Factor 6 (HNF6) (AID 2282952). Conditions: HepG2 Attagene cis-factorial HNF6 reporter transcription; actives raise or lower the signal. The procedure, abridged: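 First, HepG2 cells were transfected with the multiplexed cis reporter library and dosed with chemical for 24 h. Next, RNA was reverse-transcribed, PCR-amplified and fluorescently labelled. Finally, HpaI-digested fragments were read by capillary electrophoresis.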

Assay [7] concerns the target Heat shock factor protein 1 (Homo sapiens) (UniProt Q00613). The experiment in a line: ATG_HSE_CIS: Attagene CIS-FACTORIAL HepG2 Assay for human Heat Shock Transcription Factor 1 (HSE) (AID 2282953). To be noted: HepG2 HSE cis-reporter, Attagene RNA transcription; actives raise or lower the signal. The method in brief: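 After a 24 h incubation with test chemical, transfected HepG2 cells were harvested for RNA; reporter transcripts were measured by RT-PCR and capillary electrophoresis. Values reflect gain or loss of signal relative to DMSO.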

The nature of assay [8]: ATG_MRE_CIS: Attagene CIS-FACTORIAL HepG2 Assay for human Metal Responsive Element (MRE) (AID 2282954). Conditions: HepG2 MRE cis-reporter transcription, Attagene multiplex; actives raise or lower the signal. The method in brief: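 Measured here is mRNA induction from an MRE cis-element reporter in HepG2 after 24 h, quantified by fluorescence of labelled RT-PCR products on capillary electrophoresis; gain- and loss-of-signal fits use DMSO as baseline.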

Assay [9] in a line: ATG_GRE_CIS: Attagene CIS-FACTORIAL HepG2 Assay for human Glucocorticoid Response Elements (GRE) (AID 2282947). To be noted: HepG2 GRE cis-reporter, Attagene multiplex mRNA; actives raise or lower the signal. The method in brief: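 Fluorescence intensity of reporter-specific cDNA fragments, separated by capillary electrophoresis, provides the signal. Constructs carry cis-regulating promoters in transiently transfected HepG2 liver cells; 24 h incubation; fitting is bidirectional against DMSO.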

The nature of assay [10]: ATG_M_06_CIS: Attagene CIS-FACTORIAL HepG2 Assay for M06 Transcription Factor (Internal Marker) (AID 2282950). To be noted: HepG2 Attagene CIS-FACTORIAL M06 internal marker reporter; actives raise or lower the signal. The method in brief: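 Fluorescence-labelled RT-PCR products from cis-promoter reporter units, cut with HpaI and resolved by capillary electrophoresis, give the signal. Cells are human HepG2, dosed for 24 h. Serves as background control, fitted relative to DMSO.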

Each structure is given as a SMILES string. Activity calls are given as the source filed them. How the source made its calls: active means hit-call score of the fitted dose curve at least 0.9, where 1 is the maximum; inactive means score below 0.9. Peptide text beside a SMILES is read from it.

Sequence of Hypoxia-inducible factor 1-alpha (Homo sapiens) (Q16665 whole entry, looked up): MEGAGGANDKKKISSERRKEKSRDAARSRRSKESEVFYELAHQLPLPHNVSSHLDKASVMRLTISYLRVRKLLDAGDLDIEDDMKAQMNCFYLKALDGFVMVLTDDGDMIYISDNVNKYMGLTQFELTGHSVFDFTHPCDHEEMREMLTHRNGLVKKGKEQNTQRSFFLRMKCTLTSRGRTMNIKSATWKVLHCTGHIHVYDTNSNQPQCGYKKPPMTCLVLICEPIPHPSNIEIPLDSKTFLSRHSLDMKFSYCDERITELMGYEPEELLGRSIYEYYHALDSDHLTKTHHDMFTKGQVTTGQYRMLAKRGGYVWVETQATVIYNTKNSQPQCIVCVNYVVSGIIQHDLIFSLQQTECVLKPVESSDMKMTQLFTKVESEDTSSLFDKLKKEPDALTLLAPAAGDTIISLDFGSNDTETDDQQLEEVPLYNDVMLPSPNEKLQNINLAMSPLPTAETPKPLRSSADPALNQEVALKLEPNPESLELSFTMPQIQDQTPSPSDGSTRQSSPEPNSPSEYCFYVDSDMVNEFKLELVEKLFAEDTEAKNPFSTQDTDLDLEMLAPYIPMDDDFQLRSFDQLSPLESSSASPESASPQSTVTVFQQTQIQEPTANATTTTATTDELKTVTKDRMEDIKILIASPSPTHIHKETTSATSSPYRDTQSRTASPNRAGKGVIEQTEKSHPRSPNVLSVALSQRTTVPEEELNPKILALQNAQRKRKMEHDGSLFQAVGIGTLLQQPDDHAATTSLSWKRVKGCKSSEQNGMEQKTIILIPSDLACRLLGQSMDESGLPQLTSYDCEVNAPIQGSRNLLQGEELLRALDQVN
Sequence of Heat shock factor protein 1 (Homo sapiens) (Q00613 whole entry, looked up): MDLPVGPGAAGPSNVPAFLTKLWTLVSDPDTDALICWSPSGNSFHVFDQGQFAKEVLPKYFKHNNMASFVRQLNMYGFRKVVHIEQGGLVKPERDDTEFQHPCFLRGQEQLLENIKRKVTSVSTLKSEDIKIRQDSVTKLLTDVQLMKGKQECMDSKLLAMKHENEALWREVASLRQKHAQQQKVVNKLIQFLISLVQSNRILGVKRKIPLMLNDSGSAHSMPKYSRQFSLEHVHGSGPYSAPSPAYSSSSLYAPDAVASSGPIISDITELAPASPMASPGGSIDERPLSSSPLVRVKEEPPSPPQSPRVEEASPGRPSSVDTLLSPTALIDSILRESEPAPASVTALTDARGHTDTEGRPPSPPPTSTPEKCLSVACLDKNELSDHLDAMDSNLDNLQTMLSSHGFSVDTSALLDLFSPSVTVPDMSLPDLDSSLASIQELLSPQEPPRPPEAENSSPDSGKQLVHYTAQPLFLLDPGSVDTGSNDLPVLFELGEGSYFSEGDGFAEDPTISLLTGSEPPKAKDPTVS
Sequence of Hepatocyte nuclear factor 6 (Homo sapiens) (Q9UBC0 whole entry, looked up, the tested form may be a part): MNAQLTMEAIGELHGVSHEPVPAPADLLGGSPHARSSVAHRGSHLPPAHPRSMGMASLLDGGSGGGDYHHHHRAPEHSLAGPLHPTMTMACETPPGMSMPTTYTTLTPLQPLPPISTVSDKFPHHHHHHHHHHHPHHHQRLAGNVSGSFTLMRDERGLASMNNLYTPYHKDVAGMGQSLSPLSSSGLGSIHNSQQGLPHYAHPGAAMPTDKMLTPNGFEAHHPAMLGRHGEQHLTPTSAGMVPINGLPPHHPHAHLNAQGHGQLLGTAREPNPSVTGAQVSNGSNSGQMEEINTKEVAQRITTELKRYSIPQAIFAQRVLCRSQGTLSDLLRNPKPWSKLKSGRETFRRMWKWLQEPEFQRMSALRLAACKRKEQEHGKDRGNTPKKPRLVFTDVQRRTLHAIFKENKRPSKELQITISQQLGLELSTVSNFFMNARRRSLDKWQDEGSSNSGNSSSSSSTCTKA

As for `Cc1ccc([N+](=O)[O-])cc1N`, the call in [1], in [2], in assay [3], in [4], in assay [5] and in [6] was inactive. Besides, the call in assay [7] and in assay [8] was inactive.

Consider `O=C(O)C(F)(F)C(F)(F)C(F)(F)C(F)(F)C(=O)O`, for which the molecule was classed as inactive in assay [1], in assay [2], in assay [9], in assay [3], in [4] and in assay [10]. In addition, the result in [6] and in [7] was inactive.

With `C=CC(C)(CCC=C(C)C)OC(=O)C=Cc1ccccc1` (stereo not given), the molecule was called inactive in assay [1], in assay [2], in assay [3], in assay [4], in assay [10] and in assay [5]. Also, the molecule was called inactive in assay [6], in assay [7] and in assay [8].

With `CO[Si](CCCS)(OC)OC`, the call in assay [1], in assay [2], in assay [9], in assay [3], in assay [4] and in assay [5] was inactive. For the same molecule, the molecule was called inactive in assay [6], in assay [7] and in assay [8].

With `CCCCCCCCCCCCc1ccc(O)cc1`, the result in assay [1], in assay [2], in assay [9], in assay [3], in [4] and in assay [5] was inactive. Further, the result in assay [6] and in [7] was inactive.

With `O=C(O)/C=C/c1ccccc1`, the molecule was called inactive in [1], in [2], in assay [9], in [3], in assay [4] and in assay [10]. Further, the outcome in assay [5], in assay [6] and in [8] was inactive.

Turning to `CCCCCC(=O)OCC`, the outcome in assay [1], in [2], in [9], in [3], in [4] and in assay [5] was inactive. Also, the call in [6], in assay [7] and in assay [8] was inactive.

Consider `[Cl][Eu]([Cl])[Cl]`, for which the molecule was classed as inactive in [1], in [2], in assay [9], in assay [3], in assay [4] and in assay [10]. For the same molecule, the molecule was called inactive in assay [5], in assay [6], in [7] and in [8].

For `CN(C)c1ccc2nc3ccc(=[N+](C)C)cc-3sc2c1`, the molecule was classed as inactive in assay [1], in assay [2], in [9], in assay [4], in assay [10] and in assay [6]. For the same molecule, the call in [7] and in assay [8] was inactive. Further, the AC50 (as a rule, the concentration at which the activity in the assay is half-maximal) in assay [5] was 0.766 µM (active).

Regarding `CCCCCCCC(=O)OCC`, the result in [1], in assay [2], in assay [9], in [4], in [10] and in [5] was inactive. Also, the outcome in assay [6], in [7] and in assay [8] was inactive.

As for `Cc1cc(=O)[nH]c(=O)[nH]1`, the molecule was classed as inactive in [1], in assay [2], in assay [9], in [3], in assay [4] and in assay [10]. Also, the result in assay [5], in assay [6], in assay [7] and in [8] was inactive.

As for `COc1cc(O)c(C(=O)c2ccccc2)cc1S(=O)(=O)O`, the molecule was classed as inactive in [1], in [2], in assay [3], in [4], in assay [10] and in assay [5]. The molecule was classed as inactive in assay [6], in assay [7] and in [8].

In the case of `CC(C)(CO)C(O)C(=O)NCCCO` (stereo not given), the call in [1], in assay [2], in assay [3], in assay [4], in assay [10] and in assay [6] was inactive. In addition, the call in assay [7] and in assay [8] was inactive.

Consider `C=CC(=O)NC(C)(C)C`, for which the call in assay [1], in [9], in [4], in [10], in assay [5] and in assay [6] was inactive. Also, the result in assay [7] and in [8] was inactive. In addition, the AC50 in assay [2] is 27.5 µM (active).

Turning to `CCOC(=O)C1=NOC(c2ccccc2)(c2ccccc2)C1`, the molecule was called inactive in [1], in [2], in assay [9], in assay [4], in assay [10] and in [6]. The call in assay [8] was inactive. For the same molecule, the AC50 in [5] was 160 µM (active); in assay [7], 143 µM (active).

In the case of `CCCC/C=C/C=C\C=O`, the concentration at half-maximal activity (AC50) in assay [1] was 128 µM (active); in [2], 71.6 µM (active); in [3], 100 µM (active); in assay [7], 157 µM (active); in assay [8], 100 µM (active). Besides, the molecule was classed as inactive in assay [4], in [10], in assay [5] and in assay [6].

Consider `CC1OC(=O)C(C)OC1=O` (stereo not given), for which the call in [1], in assay [2], in [9], in assay [3], in assay [4] and in assay [10] was inactive. In addition, the outcome in [6], in [7] and in assay [8] was inactive. Besides, the AC50 in assay [5] is 26.6 µM (active).

Turning to `CCCCC/C=C\C/C=C\CCCCCCCC(=O)O`, the outcome in [1], in assay [3], in [4], in assay [10] and in assay [6] was inactive. For the same molecule, the AC50 is 76.3 µM (active) in assay [2], 26.6 µM (active) in assay [5], 150 µM (active) in [7] and 149 µM (active) in assay [8].

For `COC(=O)[C@H](Cc1ccccc1)NC(=O)[C@@H](N)CC(=O)O` (H-Asp-Phe-OMe), the molecule was classed as inactive in assay [1], in assay [2], in assay [9], in assay [3], in assay [4] and in assay [10]. Moreover, the outcome in assay [5], in assay [6], in [7] and in assay [8] was inactive.

With `CC(=O)c1ccccc1O`, the result in assay [1], in [2], in assay [3], in assay [4], in assay [10] and in [5] was inactive. For the same molecule, the call in [6], in assay [7] and in assay [8] was inactive.

`C=CC(=O)OCCCCCCCC(C)C`: the molecule was classed as inactive in [1], in assay [3], in assay [4], in assay [10], in assay [6] and in assay [7]. The outcome in [8] was inactive. In addition, the AC50 is 91.4 µM (active) in assay [2] and 71.8 µM (active) in assay [5].

For the molecule `O=C(Nc1ccccc1)c1cc(Cl)ccc1O`, the molecule was called inactive in [1], in [2], in assay [9], in [4], in assay [10] and in [5]. In addition, in assay [6], the call was inactive. In addition, the results for the AC50 in assay [7] and in assay [8] were 2.93 µM (active) and 23.9 µM (active), respectively.

Regarding `CC1CCC(C(C)(C)S)C(=O)C1` (stereo not given), the molecule was called inactive in assay [1], in assay [2], in [3], in assay [4], in assay [10] and in assay [5]. Besides, the outcome in [6], in assay [7] and in [8] was inactive.

As to `COC(OC)(C(=O)c1ccccc1)c1ccccc1`, the outcome in assay [1], in assay [9], in assay [3], in assay [4], in [10] and in assay [5] was inactive. For the same molecule, the molecule was called inactive in assay [6] and in assay [7]. Moreover, the half-maximal activity concentration (AC50) in assay [8] is 43.5 µM (active).

Consider `CCCCOC(=O)CCC(C)=O`, for which the call in [1], in assay [9], in [3], in assay [4], in [10] and in [5] was inactive. For the same molecule, the molecule was called inactive in [6] and in [7].

As to `Nc1ccc(C(=O)O)cc1`, the molecule was classed as inactive in [1], in assay [9], in assay [3], in [4], in assay [10] and in assay [5]. Besides, the result in assay [6] and in [7] was inactive.

With `NNS(=O)(=O)c1ccc(Oc2ccc(S(=O)(=O)NN)cc2)cc1`, the call in assay [1], in assay [2], in [3], in assay [4], in [5] and in assay [6] was inactive. The molecule was classed as inactive in assay [7] and in assay [8].
